In PubChem BioAssay (Tox21):
Values joined by “and” are separate entries in the source; they are usually repeats but may differ in a detail not shown here. Equal values may be shown once. Results filed as inconclusive are left out. A call without a number means that no potency is given here. The source holds several records for some structures; these can differ, active in one and inactive in another. Active and inactive are the calls of the source. Calls come from the whole dose curve; as a rule, active = well fitted curve in the direction sought with a large enough effect in the repeat runs; inconclusive = weak or mixed curves; inactive = no such curve, though single readings can be large; an effect the other way counts as inactive or inconclusive.

Experiments:
[1] = target: Cytochrome P450 2C9 (Homo sapiens) (UniProt P11712); assay: Cytochrome P450 Family 2 Subfamily C Member 9 (CYP2C9) small molecule antagonists: luciferase reporter qHTS assay (AID 1671198)
Outline: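 Enzyme-substrate mix preincubated with compound 10 min at room temperature; reaction started with NADPH regeneration solution, 1 h 37C. Luminescent luciferin product read after 20 min detection reagent.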

[2] = target: Cytochrome P450 1A2 (Homo sapiens) (UniProt P05177); assay: Cytochrome P450 Family 1 Subfamily A Member 2 (CYP1A2) small molecule antagonists: luciferase reporter qHTS assay (AID 1671199)
Outline: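 Enzymatic CYP1A2 assay, human, luminescent: 10 min compound–enzyme–substrate preincubation, 1 h NADPH-dependent turnover, 20 min detection step, room temperature throughout. Reduced light indicates lower CYP1A2 activity.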

[3] = target: Voltage-gated inwardly rectifying potassium channel KCNH2 (Homo sapiens) (UniProt Q12809); assay: Human Ether-a-go-go-Related Gene (hERG) channel small molecule antagonists: fluorescence cell-based qHTS assay (AID 1671200)
Outline: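 Read-out: thallium influx as a surrogate for potassium, tracked as fluorescence (480 nm ex/540 nm em) every second for 2 min after Stimulus Buffer addition in dye-loaded hERG-U2OS cells.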

[4] = target: Cytochrome P450 3A4 (Homo sapiens) (UniProt P08684); assay: Cytochrome P450 Family 3 Subfamily A Member 4 (CYP3A4) small molecule antagonists: luciferase reporter qHTS assay (AID 1671201)
Outline: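 Luminescent readout (RLU) proportional to CYP3A4 activity, from luciferin generated off a proluciferin substrate. Enzyme–substrate mix plus compound 10 min at room temp, NADPH regeneration 1 h, detection reagent 20 min.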
Note: nearly all actives have a fitted effect of over 50% in size.
Potency is the fitted concentration of half-maximal effect.

Chain of Cytochrome P450 2C9 (Homo sapiens) (P11712 whole entry, looked up): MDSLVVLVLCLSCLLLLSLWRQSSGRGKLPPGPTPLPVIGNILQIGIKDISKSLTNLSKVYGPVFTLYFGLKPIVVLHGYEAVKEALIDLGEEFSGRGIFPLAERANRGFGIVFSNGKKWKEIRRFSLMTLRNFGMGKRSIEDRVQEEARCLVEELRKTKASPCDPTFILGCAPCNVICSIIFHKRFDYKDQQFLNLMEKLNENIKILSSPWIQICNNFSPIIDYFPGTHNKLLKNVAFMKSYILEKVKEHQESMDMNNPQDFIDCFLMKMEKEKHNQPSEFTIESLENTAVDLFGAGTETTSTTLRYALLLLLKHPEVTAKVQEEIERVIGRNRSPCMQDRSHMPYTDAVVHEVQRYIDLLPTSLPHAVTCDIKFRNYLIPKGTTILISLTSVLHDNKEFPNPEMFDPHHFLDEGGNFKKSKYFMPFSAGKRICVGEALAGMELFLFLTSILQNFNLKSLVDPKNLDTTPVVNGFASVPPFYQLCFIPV
Chain of Voltage-gated inwardly rectifying potassium channel KCNH2 (Homo sapiens) (Q12809 whole entry, looked up): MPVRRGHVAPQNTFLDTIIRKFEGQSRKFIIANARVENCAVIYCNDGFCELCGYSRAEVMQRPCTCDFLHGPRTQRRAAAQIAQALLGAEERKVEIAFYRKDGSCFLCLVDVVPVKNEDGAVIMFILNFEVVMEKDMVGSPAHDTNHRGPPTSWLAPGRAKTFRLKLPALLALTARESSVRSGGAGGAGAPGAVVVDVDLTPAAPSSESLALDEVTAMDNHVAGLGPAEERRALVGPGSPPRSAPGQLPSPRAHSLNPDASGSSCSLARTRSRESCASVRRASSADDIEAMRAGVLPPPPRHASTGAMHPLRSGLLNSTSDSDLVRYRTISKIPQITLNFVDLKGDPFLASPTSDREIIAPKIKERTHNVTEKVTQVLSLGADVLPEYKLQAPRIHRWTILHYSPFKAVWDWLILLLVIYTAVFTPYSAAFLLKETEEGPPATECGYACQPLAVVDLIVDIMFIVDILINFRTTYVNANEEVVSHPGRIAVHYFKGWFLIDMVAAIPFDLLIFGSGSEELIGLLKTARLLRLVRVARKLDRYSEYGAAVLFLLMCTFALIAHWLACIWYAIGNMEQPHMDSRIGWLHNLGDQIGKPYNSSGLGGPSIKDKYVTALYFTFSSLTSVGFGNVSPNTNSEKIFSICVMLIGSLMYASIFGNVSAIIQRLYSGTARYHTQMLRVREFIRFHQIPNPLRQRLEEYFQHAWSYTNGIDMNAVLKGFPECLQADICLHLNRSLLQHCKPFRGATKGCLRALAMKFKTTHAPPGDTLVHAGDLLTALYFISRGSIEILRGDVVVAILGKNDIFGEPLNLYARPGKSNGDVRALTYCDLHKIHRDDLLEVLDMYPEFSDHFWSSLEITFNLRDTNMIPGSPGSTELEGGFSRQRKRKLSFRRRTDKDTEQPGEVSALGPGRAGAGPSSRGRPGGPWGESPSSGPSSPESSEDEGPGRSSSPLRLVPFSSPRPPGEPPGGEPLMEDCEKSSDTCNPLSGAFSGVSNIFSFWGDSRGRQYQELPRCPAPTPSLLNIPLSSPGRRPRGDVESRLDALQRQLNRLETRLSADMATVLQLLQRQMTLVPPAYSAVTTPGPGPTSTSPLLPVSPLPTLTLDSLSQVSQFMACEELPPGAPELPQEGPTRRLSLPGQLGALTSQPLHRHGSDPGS
Chain of Cytochrome P450 3A4 (Homo sapiens) (P08684 whole entry, looked up): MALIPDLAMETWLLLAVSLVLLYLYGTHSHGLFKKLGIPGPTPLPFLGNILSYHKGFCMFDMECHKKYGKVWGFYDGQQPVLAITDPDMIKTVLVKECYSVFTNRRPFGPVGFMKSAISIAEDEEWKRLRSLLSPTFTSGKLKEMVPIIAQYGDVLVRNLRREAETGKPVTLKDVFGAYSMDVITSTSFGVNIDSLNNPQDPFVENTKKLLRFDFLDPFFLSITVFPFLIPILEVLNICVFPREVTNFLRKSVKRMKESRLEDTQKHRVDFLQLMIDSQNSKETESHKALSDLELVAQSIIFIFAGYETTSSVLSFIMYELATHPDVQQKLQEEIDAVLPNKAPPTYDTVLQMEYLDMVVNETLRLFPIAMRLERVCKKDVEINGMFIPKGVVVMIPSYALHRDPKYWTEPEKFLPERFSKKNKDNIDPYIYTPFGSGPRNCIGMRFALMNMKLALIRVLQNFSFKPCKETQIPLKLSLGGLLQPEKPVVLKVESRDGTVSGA
Chain of Cytochrome P450 1A2 (Homo sapiens) (P05177 whole entry, looked up): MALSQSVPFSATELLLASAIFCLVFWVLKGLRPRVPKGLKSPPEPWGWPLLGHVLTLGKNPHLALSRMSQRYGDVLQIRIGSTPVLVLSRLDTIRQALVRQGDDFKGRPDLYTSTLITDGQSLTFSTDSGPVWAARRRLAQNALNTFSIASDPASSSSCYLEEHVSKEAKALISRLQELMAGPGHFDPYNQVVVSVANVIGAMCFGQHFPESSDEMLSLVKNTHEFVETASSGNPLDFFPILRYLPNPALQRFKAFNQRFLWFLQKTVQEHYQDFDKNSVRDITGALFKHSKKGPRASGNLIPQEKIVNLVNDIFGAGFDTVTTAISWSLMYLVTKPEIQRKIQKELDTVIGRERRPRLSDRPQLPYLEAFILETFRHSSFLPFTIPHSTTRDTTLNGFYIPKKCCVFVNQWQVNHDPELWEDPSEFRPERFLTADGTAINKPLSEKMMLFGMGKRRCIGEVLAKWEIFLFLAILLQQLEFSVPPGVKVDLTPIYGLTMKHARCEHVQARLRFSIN

Row | SMILES | Potency [1] | Potency [2] | Potency [3] | Potency [4]
1 | Nc1ccc2c(O)cc(S(=O)(=O)O)cc2c1 | 71 µM (active) | inactive | inactive | inactive
2 | C=CN1CCCC1=O | inactive | inactive | inactive | inactive
3 | O=[Se](O)O | 7.11 µM (active) | inactive and 13.6 µM (active) | inactive | inactive
4 | Cc1ccc(/C(=C\CN2CCCC2)c2ccccn2)cc1 | inactive | inactive | 18.3 µM (active) and 10.7 µM (active) | inactive
5 | O=Cc1ccccc1C=O | 35.6 µM (active) and inactive | 63.3 µM (active) and inactive | inactive | inactive
6 | C=CCOC(=O)C(=C)C | inactive | inactive | inactive | inactive
7 | C1COCCN1 | inactive | inactive | inactive | inactive
8 | CC(=O)O[C@]1(C(C)=O)CC[C@H]2[C@@H]3C=C(C)C4=CC(=O)CC[C@]4(C)[C@H]3CC[C@@]21C | 7.96 µM (active) and 8.71 µM (active) | inactive | inactive | inactive
9 | O=C1CCc2ccccc2O1 | inactive | inactive | inactive | inactive
10 | CCCCCCCC/C=C\CCCCCCCC(=O)O | inactive | inactive | inactive | inactive
11 | Cc1ccc(S(=O)(=O)O)cc1C | inactive | inactive | inactive | inactive
12 | Cc1ccc([N+](=O)[O-])c(C)c1 | inactive | inactive | inactive | inactive
13 | C=CCCCCCCCCCC | inactive | inactive | inactive | inactive
14 | CC1(C)O[C@@H]2C[C@H]3[C@@H]4C[C@H](F)C5=CC(=O)C=C[C@]5(C)[C@@]4(F)[C@@H](O)C[C@]3(C)[C@]2(C(=O)CO)O1 | 39.9 µM (active) | inactive | inactive | 20 µM (active) and 3.89 µM (active)
15 | Oc1c(Cl)ccc(Cl)c1Cl | 35.5 µM (active) and 35.6 µM (active) | 35.5 µM (active) and 35.6 µM (active) | inactive | inactive
16 | CNC[C@H](O)c1ccc(O)c(O)c1 |  |  | inactive | 
17 | CN1CCOCC1 |  |  | inactive | 
18 | c1ccc2ncccc2c1 |  | inactive and 35.6 µM (active) | inactive | inactive
19 | CCC(Cc1c(I)cc(I)c(N)c1I)C(=O)O (stereo not drawn) | 30.7 µM (active) and 30.9 µM (active) |  | inactive | inactive
20 | NCCS(=O)(=O)O |  |  | inactive | 

Row | SMILES | Potency [1] | Potency [2] | Potency [3] | Potency [4]
21 | COc1ccc(C(=O)c2ccccc2O)c(O)c1 |  |  | inactive | 
22 | CC(C)[N+](C)(CCOC(=O)C1c2ccccc2Oc2ccccc21)C(C)C | inactive |  | inactive | inactive
23 | c1ccc2cc3ccccc3cc2c1 |  | 653 nM (active) and 502 nM (active) | inactive | inactive
24 | CCC/C=C/C=O |  | inactive | inactive | inactive
25 | CCCCCCOCCOCCO |  |  | inactive | 
26 | C=C[C@@]1(C)CC(=O)[C@]2(O)[C@@]3(C)[C@@H](O)CCC(C)(C)[C@@H]3[C@H](O)[C@H](OC(C)=O)[C@@]2(C)O1 |  | inactive | inactive | 
27 | C[C@]12CC[C@@H]3c4ccc(O)cc4CC[C@H]3[C@@H]1CC[C@H]2O | 11.4 µM (active) and inactive |  |  | inactive
28 | C=C[C@H]1CN2CC[C@H]1C[C@@H]2[C@@H](O)c1ccnc2ccc(OC)cc12 |  | inactive |  | 
29 | [Na+] | inactive |  | inactive | inactive
30 | CC1(C)C(C=C(Cl)Cl)C1C(=O)OCc1cccc(Oc2ccccc2)c1 (stereo not drawn) | 15.8 µM (active) and 8.94 µM (active) |  | inactive | inactive
31 | CC(C)(Oc1ccc(Cl)cc1)C(=O)O |  |  | inactive | 
32 | O=C1OC2(c3ccccc31)c1cc(I)c(O)c(I)c1Oc1c2cc(I)c(O)c1I |  |  | inactive | 
33 | Cc1cccc(Nc2ccccc2C(=O)O)c1C | 31.7 µM (active) and 30.9 µM (active) |  | inactive | inactive
34 | COC(=O)C(C)Oc1ccc(Oc2ncc(C(F)(F)F)cc2Cl)cc1 (stereo not drawn) | inactive |  |  | inactive
35 | COC(=O)c1ccc(C)cc1 | inactive |  | inactive | inactive
36 | CCCCCCCCCCCCCO |  | inactive and 26.1 µM (active) | inactive | inactive
37 | O=C(O)CCCCCCCCCCCC(=O)O |  |  | inactive | inactive
38 | NC[C@H](O)c1ccc(O)c(O)c1 |  | inactive | inactive | inactive
39 | CC(C)=CCO |  | inactive | inactive | inactive
40 | CC/C(=C(/CC)c1ccc(O)cc1)c1ccc(O)cc1 |  |  | inactive | 
